# ± gives the standard deviation of the averaged measurements. In all, about 25,000 sequences were measured (“ln(normalized median fluorescence intensity)”: median about 10, highest 2% from about 12 on). This is one part of a sample in which the highest values are shown more often than they occur.
# Tested on: PfAP2-G AP2 domain (GST-tagged)
# Experiment: gcPBM binding intensity (ln(normalized median fluorescence intensity)); higher = stronger DNA binding
# Outline: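 An Agilent 4 × 180k array carrying primer-extended double-stranded 36-bp intergenic genomic probes and negative controls received GST-tagged P. falciparum DNA-binding domains expressed in E. coli, about 25 μg on average, for 1 h. The binding buffer contained 1× PBS, 1% milk, 0.2 mg/ml BSA, 0.5% salmon testes DNA and 0.03% Triton X-100. Binding intensity is the top Masliner-normalised natural-log median intensity across replicate spots of either probe orientation, read after Alexa488 anti-GST antibody staining and a 488 nm scan.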
row,Sequence,gcPBM binding intensity (ln)
1,GTGTAATATATTTTTCGTACATATTATATATATATA [XGTACX_site1675],11 ± 0.69
2,TATATATACATATACACACACACACCGATATATATA [CACACA_site8706],10.1 ± 0.26
3,TGCCTATGACATGAATGTACATTAAAATTAAATAAA [XGTACX_site7126],10.8 ± 0.52
4,TGATAACCAAAAAGGGGTACATACACAAAAAAATAC [XGTACX_site1254],11.7 ± 0.91
5,TTAAATACTAAAAAGTGTACACATACATAAAAAATT [XGTACX_site6261],11.7 ± 0.92
6,TTAAAAATGTTGGAAAGTACATATTTTTTAAAAGTA [XGTACX_site802],11.1 ± 0.61
7,GCATGGAACCATATATGTACATATATAAATAAATAA [XGTACX_site4996],11.2 ± 0.63
8,GTGTGTGTATATATTTGTACATATATTTAAACATAT [XGTACX_site1074],11.4 ± 0.71
9,GCATAAGAAATAAATAGTACACACATAGACACACAC [XGTACX_site3095],11.6 ± 0.85
10,CATATTAATATTATGGGTACATATAAATTTACATTC [XGTACX_site687],11.4 ± 0.83
11,AAGATTAAACATTGCACACAGAAATATATTTTCTAT [CACACA_site2374],9.91 ± 0.099
12,TTATATTTTATTATGTGTACGTATATAATATAATAT [XGTACX_site6230],11.6 ± 0.97
13,AAATTGTAGCACCAAGCATGCTAAAAGGACATATGA [TGCATGCA_site717],10.8 ± 0.34
14,TTGTATATATATGGAAAAATATATATATATATATAT [GTGCAC_negctrl_site591],10.3 ± 0.83
15,ATAAATACATATAAAAGTACACACACACACATATAT [XGTACX_site1744],11.5 ± 0.93
16,ACATATATTTCAAAGTGTACGCACAATTTTTTTTAC [XGTACX_site6166],11.7 ± 1
17,TAATCTTTCGTACATGTACACACAGAAAAAAAAAAA [CACACA_site8798],11.8 ± 1.3
18,AACACAAGAACAGAACGTACACACACATATATATAT [XGTACX_site7347],11.3 ± 0.61
19,ATATAAACACTGAATGCATGCACATATATATATATA [TGCATGCA_site940],10.2 ± 0.26

row,Sequence,gcPBM binding intensity (ln)
1,TAATAAAACATATATACACACATTAGATATACATAT [CACACA_site6897],9.92 ± 0.057
2,GTATATGAATGTTCATGTACATAATAAAATATATAA [XGTACX_site250],11 ± 0.56
3,TATTATGTCTAAAATAACATATTAATATATTATTTC [CACACA_negctrl_site285],9.77 ± 0.11
4,TTATAAAAATACAGTTAACACACATGTGTATATATA [CACACA_site9257],10.4 ± 0.25
5,AAAACATATTTTAAAAGTACTTGAAAAAAAATTTTC [XGTACX_site3940],11 ± 0.56
6,TACAGATAAATATACATACATATATATATATATATA [XGTACX_negctrl_site182],9.86 ± 0.42
7,AAAATAAACCCAGACACACTCATTAAAAAATATCAT [CACACA_site5903],9.95 ± 0.099
8,ACGGGCGACACATAAGTGCGCAAAAAAAAAAAAATA [GTGCAC_site9688],10.4 ± 0.46
9,TAAAAAATAAATATATGTACGCAATAAATGTGTTAA [XGTACX_site4043],11.6 ± 1.1
10,AAAATAATAAAAAACTGTACGAATTAAAAATTAACA [XGTACX_site8454],11.1 ± 0.8
11,AATTTTTCATCAAGTTGTACAATTATTTGTTTGTTT [XGTACX_site3113],11.3 ± 0.73
12,TATATTATAGGTTGTGTACACATATTATATAGTACT [CACACA_site4583],11.6 ± 0.88
13,ACTTTTTTAATGTTACGTACACATAAATAATAATTA [XGTACX_site8092],11.6 ± 0.9
14,AAATAAATAAGAAACGCATGCATATATAATATATAA [TGCATGCA_site326],9.83 ± 0.057
15,AAAAAAAAAAAAAAAAGTACATATATATATATAATT [XGTACX_site4437],11.5 ± 0.86
16,ATATAAAAATGTGTATGTACACACTTTATTTTTAAT [XGTACX_site5272],11.4 ± 0.74
17,AACCACATGGTGTAATGTACATTACCTTAACAATAA [XGTACX_site3055],10.7 ± 0.42
18,ATATTTATATATATATGTACATATGTGTGTTTTTAT [XGTACX_site3956],10.9 ± 0.51
19,AATAATAAATTATGGTGTACGCATTTGTATATATAC [XGTACX_site5417],11.7 ± 0.98

row,Sequence,gcPBM binding intensity (ln)
1,TACACCAGTTGTGGGAGTACACAAAAAAAGGGAAAA [XGTACX_site6047],11.7 ± 1
2,ATAACTTTTGCGCGTACACACATTTATCCTCTTTAT [CACACA_site209],11.7 ± 0.96
3,ATATATATATTAACAATACACACGTGTATACCTTAT [CACACA_site2217],10.38 ± 0.078
4,AGTAATAATCGGCATGCATGTCAGTGGTAGTATATA [TGCATGCA_site312],10.3 ± 0.41
5,TTTTTCATAAAAAAATAAAAAAAATTAACATAGAAA [XGTACX_negctrl_site11],9.95 ± 0.26
6,TCAAATGTGTAATCTTGTACACATTAAAAGAAAAAA [XGTACX_site8822],11.2 ± 0.83
7,TTAATTTTATTTTTTTGTACACATAAATATTATAAA [XGTACX_site4680],11.4 ± 0.91
8,ATGTATGAAAAAATGTGTACATAATTTTTTTTTTTT [XGTACX_site5444],11.7 ± 1
9,AAAAAAAAAAAAATGTAATTTTTTAATTATTTATAT [GTGCAC_negctrl_site436],9.47 ± 0.11
10,AACATATTAATGTACACACACCCACGCACAAACAAA [CACACA_site7320],11.5 ± 0.91
11,TCTTGAAAAAGAATCAATCGGTCGACAAAAAAAAAA [CACACA_negctrl_site1099],10.4 ± 0.24
12,AAAAAAAAAAAAAAAAGTACAAATAAAAAAAAAATA [XGTACX_site4814],11.4 ± 0.85
13,ATATAATAGAAGTGTACACACATATTTATGTCTGTA [CACACA_site3121],11.5 ± 0.74
14,ATAATTCCAAGAATTTCATATATCTGAATTTTAGGT [GTGCAC_negctrl_site283],9.61 ± 0.2
15,TTTTTATAAGCATAAAGTACAAATATTTTTTAGTTG [XGTACX_site4140],11 ± 0.59
16,AAAAAAAAATGTCATGGTACACAATTTTTTCTTTTT [XGTACX_site4505],11 ± 0.56
17,TAATAAAAAATATATACACACAAATAAATAAATAAA [CACACA_site4037],9.77 ± 0.071
18,ATAAATAAATTTATACGTACACATAATATATATATA [XGTACX_site4634],11.6 ± 0.89
19,TACACACATTACAGATGTACATAAAATTAAAAAAAT [XGTACX_site1804],11.3 ± 0.71
